This is a sample that favours compounds with a hit; in the whole collection about 19% have one here.
ELG1 repair inh: qHTS screen for small molecules that inhibit ELG1-dependent DNA repair in human embryonic kidney (HEK293T) cells expressing luciferase-tagged ELG1. Potency, µM (top dose mostly 46.1 µM), for the others: at the top dose activity change, negative = inhibition, hits mostly inhibitors. HEK293T ELG1-luciferase reporter, luminescence, 16 h; DNA damage induced by 5-fluorouridine. 330,000 tested, 2.3% active. AID 504467, 2011; also: potency is read from the fitted curve at half-maximal effect; nearly all actives have a fitted effect of over 55% in size
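Overnight (16 hr) co-exposure of 2,000 cells/well to 5-fluorouridine and compound at 37 °C preceded detection. Luciferase was quantified via ONE-Glo luminescence; loss of signal denotes inhibition.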
IL-1B inflam inh: qHTS for Inhibitors of Inflammasome Signaling: IL-1-beta AlphaLISA Primary Screen. THP-1 LPS/ATP IL-1B secretion, AlphaLISA, 16 h; hits give low values. activity change, % at 57.5 µM. 360,000 tested, 4.7% active; in the data active = activity change below about -50%; inconclusive = mostly about -30% to -49%
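THP-1 cells pretreated 1 hr with compounds (up to 57.5 uM final), then stimulated with LPS (250 ng/mL final) plus ATP (1.25 mM final); secreted IL-1B measured by AlphaLISA after 16 hr, decreased signal indicating inhibition.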
HT1080NT lethal: qHTS for induction of synthetic lethality in tumor cells producing 2HG: qHTS for the HT-1080-NT fibrosarcoma cell line | HT-1080-NT fibrosarcoma viability, CellTiter-Glo ATP luminescence, 48 h | 360,000 tested, 1.6% active | Potency, µM (series often up to 46.1 µM), without a hit: at the highest dose activity, negative = less viability, actives largely listed as cytotoxic;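 also: NT is the 2HG producing partner of a matched IDH1 knockdown line; potency is read from the fitted curve at half-maximal effect; 0% = DMSO-treated cells and -100% = media-only wells without cells; nearly all actives have a fitted effect of over 55% in size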
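HT-1080-NT; 750 cells/well; 5% FBS RPMI; 48 h compound, 37 degrees C; CellTiter-Glo luminescence; curve fitting and curve-class assignment.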
DT40 TDP1 CPT: qHTS for Inhibitors of human tyrosyl-DNA phosphodiesterase 1 (TDP1): qHTS in cells in presence of CPT. chicken DT40 Tdp1-/-;hTDP1 cells + 20 nM CPT, ATP luminescence, 48 h. Potency, µM (series often up to 46.2 µM), for the others: at the highest dose activity change, negative = growth inhibition, hits mostly inhibitors. 420,000 tested, 12% active. AID 686979, 2013; also: potency is read from the fitted curve at half-maximal effect; nearly all actives have a fitted effect of over 55% in size
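Chicken DT40 Tdp1-/- cells complemented with human TDP1, 400 cells/well, exposed to compounds plus 20 nM camptothecin for at least 48 h at 37 C; viability read as ATP content by CellTiter-Glo luminescence.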
HT1080 IDH1KD tx: qHTS for induction of synthetic lethality in tumor cells producing 2HG: qHTS for the HT-1080-IDH1KD cell line. HT-1080 IDH1 knockdown viability, ATP luminescence, 48 h. Potency, µM (doses to about 46.1 µM), inactives show at the top dose activity, negative = toxicity, actives largely listed as cytotoxic. 360,000 tested, 2% active;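 also: potency is read from the fitted curve at half-maximal effect; 0% = DMSO wells and -100% = cell-free medium wells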
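CellTiter-Glo luminescence after 48 h compound exposure at 37 degrees C of IDH1-knockdown HT-1080 cells in 5% FBS RPMI. %Activity scaled between DMSO wells and cell-free media wells, with curves fitted and assigned curve classes.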
DT40 TDP1 no CPT: qHTS for Inhibitors of human tyrosyl-DNA phosphodiesterase 1 (TDP1): qHTS in cells in absence of CPT | DT40 Tdp1-/- hTDP1 cells, no CPT, ATP luminescence, 48 h | Potency, µM (highest dose often 46.2 µM), without a hit: at the highest dose activity change, negative = growth inhibition, actives largely listed as inhibitors | 420,000 tested, 15% active; also: potency is read from the fitted curve at half-maximal effect; nearly all actives have a fitted effect of over 55% in size
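Chicken DT40 Tdp1-/- cells complemented with human TDP1, screened without camptothecin (DMSO vehicle only), 400 cells/well. Compounds pin-transferred, cells incubated at 37 °C for at least 48 hr. Growth read as ATP-dependent luminescence (CellTiter-Glo, 30 min at RT).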
Starred values were filed as active, the others as inactive; ? = inconclusive; / = no result shown; [ ] = dose if it differs, or a comment. Unless noted, calls follow the shape of the dose curve; as a rule, active = well fitted curve in the direction sought with a large enough effect; inconclusive = small, poorly fitted or top-dose-only effect, or another doubt; inactive = no such curve, though single readings can be large; an effect the other way counts as inactive or inconclusive. Unless noted, % is scaled to controls: 0 for no effect and ±100 for the full control effect.

SMILES	ELG1 repair inh	IL-1B inflam inh	HT1080NT lethal	DT40 TDP1 CPT	HT1080 IDH1KD tx	DT40 TDP1 no CPT
O=C(NC1CCCC1)C(c1ccc(F)cc1)N(Cc1ccc(Cl)cc1)C(=O)CCl (stereo unspecified)	2%	-102*	-1%	3.3µM*	-13%	4.1µM*
CC(C)CNC(=O)C(=O)Nc1c2c(nn1-c1ccccc1)CS(=O)(=O)C2	/	/	/	0%	/	-7%
COc1cc2nc(N3CCCN(C)CC3)nc(NC3CCNCC3)c2cc1OC	/	/	-4%	11µM*	12%	13µM*
Cc1ccc(-n2nc3c(=O)n(CCCC(=O)NCc4ccccc4Cl)nc(C)c3c2C)cc1	?	-9	-7%	?	1%	18µM*
Cc1ccccc1-c1cnc(C(O)c2c(C)cccc2C)[nH]1 (stereo unspecified)	/	-12	-2%	?	-10%	-17%
O=[N+]([O-])c1ccc(Oc2ccc(Oc3ccc(C(F)(F)F)cn3)cc2)nc1	?	?	-1%	?	-5%	26µM*
Cc1ccc(N2CCN(S(=O)(=O)c3ccc(F)c(C)c3)CC2)c(C)c1	0%	22	-12%	?	-25%	?
Fc1ccc(NCc2nnc(SCc3nnc(-c4ccccc4)o3)n2CC2CCCO2)cc1 (stereo unspecified)	-21%	-10	-4%	-3%	0%	-13%
CCC[C@@H](CN[C@@H](CNC)C(C)C)NCCCCc1ccccc1	?	-15	?	1µM*	?	0.82µM*
CCCNC(=O)C1(C)CCCN(Cc2cc3ccccc3o2)C1 (stereo unspecified)	/	2	3%	16µM*	-2%	23µM*
CC(NC(=O)c1cc(F)ccc1F)c1nnc2n1CCN(Cc1ccccc1O)CC2 (stereo unspecified)	/	/	/	-16%	/	-27%
CC(C)n1nccc1N(Cc1ccc(Br)cc1)S(=O)(=O)c1ccccc1	?	?	?	23µM*	?	?
Cc1oc(-c2ccc(Cl)cc2)cc1C(=O)N1CCC1(C)C(=O)O (stereo unspecified)	/	-5	7%	29µM*	0%	?
COc1nc2ccccc2cc1-c1noc(-c2cccnc2)n1	13%	/	/	/	/	/
Cc1cccc(N2CCN(CC(=O)NCc3ccc(Cl)cc3)CC2)c1C	-23%	-64*	-16%	?	-27%	4.1µM*
Cc1ccc(NC(c2nnc(-c3ccccc3)o2)c2ccccc2F)c([N+](=O)[O-])c1 (stereo unspecified)	/	/	/	-23%	/	23µM*
Cc1ccc(NC(=O)C(C)SCC(=O)Nc2ccc(F)cc2)cc1S(=O)(=O)N1CCOCC1 (stereo unspecified)	-21%	-2	-4%	?	2%	-24%
COc1ccccc1-c1cnc(C(O)c2c(C)cc(C)cc2C)[nH]1 (stereo unspecified)	/	19	?	?	-28%	?
CCOc1cc(N2CCOCC2)c(OCC)cc1NC(=O)COC(=O)c1cccc2ccccc12	-17%	-9	0%	?	-5%	-28%
CN(C(=O)c1ccccc1F)C(c1ccccc1)c1ccccc1	-13%	-10	-2%	10µM*	-7%	16µM*
Cc1ccc(S(=O)(=O)N2CCC(N3CCN(C)CC3)CC2)cc1Cl	1%	-1	-2%	-21%	7%	?
COC(=O)C1CSC2c3ccccc3C(=O)N12 (stereo unspecified)	/	-4	-6%	18µM*	-6%	?
CCC(C)Nc1nnnc2c1sc1nc3c(cc12)COC(C)(C)C3 (stereo unspecified)	23µM*	?	-1%	?	-16%	?
CN(C)S(=O)(=O)N1CCC(Oc2cccc(C(=O)N3CCSCC3)c2)CC1	-6%	5	-5%	-1%	-3%	-26%
C[n+]1ccc(C(c2c[nH]c3ccccc23)c2cc[n+](C)c3ccccc23)c2ccccc21	/	/	/	0.56µM*	/	0.56µM*
SMILES	ELG1 repair inh	IL-1B inflam inh	HT1080NT lethal	DT40 TDP1 CPT	HT1080 IDH1KD tx	DT40 TDP1 no CPT
Cc1ccc(Cl)cc1N(C)C(=O)Cn1ncc2c([nH]c3ccccc32)c1=O	-3%	-6	19%	-21%	9%	-19%
Cc1cccc(N2CCN(C(=O)CCCn3ncn4c(cc5occc54)c3=O)CC2)c1C	/	/	/	?	/	26µM*
CN(C)c1ccc(NC(=O)C2(c3cccs3)CCOCC2)cc1	/	/	/	-4%	/	-2%
Cn1c(=O)c2c(-c3ccccc3)n(-c3ccccc3Br)cc2n(C)c1=O	/	-1	-29%	4.6µM*	-23%	5.2µM*
Cc1ccc(-n2c(=O)c3c(cnn3C)n(CC(=O)Nc3ccc(C)cc3C)c2=O)cc1	/	/	/	-24%	/	-14%
O=C(Nc1cccc(F)c1)N1CC[C@@]2(CCCN(C(=O)c3ccncc3)C2)C1	/	/	/	7%	/	-7%
O=C(Sc1ccccc1)c1cccc(Cn2cc(C(F)(F)F)ccc2=O)c1	4%	-12	18µM*	18µM*	23µM*	16µM*
O=C(CCCc1ccccc1)NCCS(=O)(=O)N1CCN(c2ccccc2F)CC1	?	0	-12%	?	-13%	18µM*
Cc1cccn2c(=O)c(C=NCCO)c(NCc3ccco3)nc12	-6%	54	-7%	-17%	0%	-15%
Cc1cc(Br)ccc1NC(=O)CN(C)C(=O)CN1C(=O)NC(C)(C2CC2)C1=O (stereo unspecified)	16%	19	2%[9.24 µM]	-25%	-6%	-4%
COC(=O)/C=C1/SC(=NC(=O)c2ccccc2)NC1=O	6%	-3	13%	?	15%	21µM*
C=CCn1c(SCC(=O)N(C)c2c(N)n(Cc3ccccc3)c(=O)[nH]c2=O)nnc1-c1ccccc1OC	3%	6	0%	-21%	2%	-5%
Cc1ccc(N2CCN(C(=O)c3cnn(-c4ccc(F)cc4F)c3C3CCN(C(=O)OC(C)(C)C)CC3)CC2)c(C)c1	/	/	/	16µM*	/	23µM*
CCN(C)C1CN(Cc2cn(Cc3ccc(C(F)(F)F)cc3)nn2)S(=O)(=O)C1 (stereo unspecified)	/	1	3%	-9%	1%	-2%

Screening results deposited in PubChem BioAssay by National Center for Advancing Translational Sciences (NCATS).
